Shown are actives, neighbours in structure and some others; about 19% of the full set was active somewhere.
HT1080-NT tox: kills 2HG-producing HT-1080-NT fibrosarcoma cells. HT-1080-NT fibrosarcoma viability, CellTiter-Glo ATP luminescence, 48 h. Potency, µM (doses to about 46.1 µM), inactives show at the top dose activity, negative = less viability, usual class: cytotoxic. hit rate 1.6% among 360,000. AID 686970;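 note: NT is the 2HG producing partner of a matched IDH1 knockdown line; potency is the fitted concentration of half-maximal effect; 0% = DMSO-treated cells and -100% = media-only wells without cells; nearly all actives have a fitted effect of over 55% in size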
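Compounds were tested in concentration-response format on HT-1080-NT cells for 48 hours at 37 degrees C. Cell viability came from CellTiter-Glo luminescence; curves were classified by r2, response magnitude and activity.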
DT40 TDP1 CPT: growth inhibition of DT40 Tdp1-/-;hTDP1 cells with camptothecin (screen for TDP1 inhibitors); chicken DT40 Tdp1-/-;hTDP1 cells + 20 nM CPT, ATP luminescence, 48 h; Potency, µM (series often up to 46.2 µM), inactives show top-dose activity change, negative = growth inhibition, usual class: inhibitors; hit rate 12% among 420,000; AID 686979; note: potency is the fitted concentration of half-maximal effect; nearly all actives have a fitted effect of over 55% in size
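Cell growth measured by CellTiter-Glo luminescence after a minimum 48 h, 37 C compound exposure with 20 nM CPT in Tdp1-knockout DT40 cells stably expressing hTDP1, seeded 400/well; qHTS titration format.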
HT1080 IDH1KD tx: toxicity to HT-1080 IDH1 knockdown cells (counter line); HT-1080 IDH1 knockdown viability, ATP luminescence, 48 h; Potency, µM (doses to about 46.1 µM), inactives show at the highest dose activity, negative = toxicity, most hits filed as cytotoxic; hit rate 2% among 360,000; AID 686971;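 note: potency is the fitted concentration of half-maximal effect; 0% = DMSO wells and -100% = cell-free medium wells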
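Viability of IDH1-knockdown HT-1080 fibrosarcoma cells was assessed by CellTiter-Glo after 48 h at 37 °C with titrated compound; concentration-effect curves were classified by fit quality and response size.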
DT40 TDP1 no CPT: qHTS for Inhibitors of human tyrosyl-DNA phosphodiesterase 1 (TDP1): qHTS in cells in absence of CPT | DT40 Tdp1-/- hTDP1 cells, no CPT, ATP luminescence, 48 h | AID 686978, 2013 | Potency, µM (series often up to 46.2 µM), inactives show at the highest dose activity change, negative = growth inhibition, most hits filed as inhibitors | hit rate 15% among 420,000; note: potency is the fitted concentration of half-maximal effect; nearly all actives have a fitted effect of over 55% in size
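Luminescent ATP content (CellTiter-Glo) served as the growth readout. Knockout chicken DT40 cells expressing human TDP1 were exposed to compounds without camptothecin for a minimum 48 hr at 37 °C.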
IL-1B inflam inh: inflammasome signaling inhibition, IL-1 beta readout | hit rate 4.7% among 360,000 | THP-1 LPS/ATP IL-1B secretion, AlphaLISA, 16 h; hits give low values | activity change, % at 57.5 µM | AID 743279; in the data active = activity change below about -50%; inconclusive = mostly about -30% to -49%
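THP-1 cells pretreated 1 hr with compounds (up to 57.5 uM final), then stimulated with LPS (250 ng/mL final) plus ATP (1.25 mM final); secreted IL-1B measured by AlphaLISA after 16 hr, decreased signal indicating inhibition.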
* = called active by the depositor; u = inconclusive; x = not tested or not shown; [ ] = dose if it differs, or a comment. Unless noted, calls come from the whole dose curve; as a rule, active = well fitted curve in the direction sought with a large enough effect; inconclusive = small, poorly fitted or top-dose-only effect, or another doubt; inactive = no such curve, though single readings can be large; an effect the other way counts as inactive or inconclusive. Unless noted, % is set by controls: 0 for no effect and ±100 for the full control effect.

SMILES	HT1080-NT tox	DT40 TDP1 CPT	HT1080 IDH1KD tx	DT40 TDP1 no CPT	IL-1B inflam inh
Cc1[nH]n(-c2ccc(Cl)cc2)c(=O)c1N=Nc1cccnc1	17%	18µM*	14%	16µM*	14
COc1ccc(CCNC(=O)c2c(O)nc3cc(C)ccn3c2=O)cc1OC	x	-7%	x	-30%	x
CCn1c(/C=C/N(C)c2ccccc2)[n+](CC)c2ccc(Cl)cc21	7.1µM*	0.58µM*	-23%	1.3µM*	-98*
CCNC(=O)Cn1cc(C(F)(F)F)cc(Cl)c1=O	25%	-21%	15%	12%	-13
COCCN(C(=O)C1CC1)c1nnc(-c2cccc(C)c2)s1	8%	-6%	3%	-24%	-9
CCCCCCCn1c2c(c(=N)c3c1CCC3)CCCC2	9.2µM*	0.41µM*	7.3µM*	0.33µM*	-27
C[C@H](CO)NC(=O)[C@H](C)[C@H]1C[C@]1(C)[C@H](NC(=O)OCc1ccccc1)c1ccccc1	19%	u	13%	u	-1
CC(=O)c1cc(N2CCC(C(=O)O)CC2)ccc1[N+](=O)[O-]	19%	-9%	17%	-12%	21
COc1ccc(CN2CC[C@H]3C=CC[C@@H](C(=O)NCc4cccnc4)[C@H]3C2=O)cc1OC	x	13%	x	2%	x
COc1ccc(C2CC(c3cccs3)=NN2C(=O)CSC2=NCCS2)cc1 (stereo unspecified)	-14%	-41%	-17%	u	-81*
Cc1cc(C)n(-c2ccc(C(=O)OCC(=O)Nc3ccc([N+](=O)[O-])cc3)cc2)n1	14%	0%	4%	-15%	1
Cc1cc(C#N)c(C)n1-c1cc(S(=O)(=O)N2CCOCC2)ccc1N1CCCC1	-2%	16µM*	-5%	15µM*	-9
CC(C)C(=O)N1CCN(c2ccccc2NC(=S)NC(=O)c2ccco2)CC1	0%	16µM*	-7%	u	-2
Cc1ccc(C)c(CSc2c(C(C)C)cnc3c2c(=O)n(C)c(=O)n3C)c1	x	18µM*	x	u	x
COc1ccccc1NS(=O)(=O)c1cc(NC(=O)c2sccc2C)ccc1N1CCOCC1	-22%	21µM*	-28%	u	-16
COc1ccc2ccccc2c1C1NC(=O)NC(C)=C1[N+](=O)[O-] (stereo unspecified)	-23%	-23%	-30%	-6%	-8
COc1ccc(-c2c3c(nc4sc(C(=O)Nc5cc(C)on5)c(N)c24)CCC3)cc1	20%	-21%	u	u	-88*
COc1ccc(S(=O)(=O)N2CCOCC2)cc1C(=O)Nc1ccc2c(c1)OCO2	10%	13%	14%	-4%	7
Cc1ccc(S(=O)(=O)c2cn(C)c3cc(N4CCOCC4)c(F)cc3c2=O)c(C)c1	x	-23%	x	u	x
CC/C=C\[C@H](O)[C@H](O)C1=C(C)C(=O)[C@]2(O1)C(=O)N[C@@](OC)(C(=O)c1ccccc1)C2O (stereo partly specified)	0%	-5%	2%	-19%	-7
CN1C(=O)CON=C1c1cccc2ccccc12	10%	-2%	u	-3%	0
C=CCNc1nc(N)c(C(=C(C#N)C#N)c2ccc(Br)cc2)s1	-23%	u	u	u	-29
CCOC(=O)N1CCC(n2c(SCC(=O)NCc3ccccc3)nc3ccccc3c2=O)CC1	5%	23µM*	0%	21µM*	-27
CCOC(=O)c1c(NC(=O)c2ccco2)sc2c1CCCC2	18%	u	12%	u	17
O=C(CN1CCCC1)N1c2ccccc2Sc2ccccc21	0%	-12%	-4%	-6%	-11
SMILES	HT1080-NT tox	DT40 TDP1 CPT	HT1080 IDH1KD tx	DT40 TDP1 no CPT	IL-1B inflam inh
CC1CCCN(C(C(=O)Nc2ccc3c(c2)OCO3)c2ccccc2)C1 (stereo unspecified)	-21%	15µM*	-6%	16µM*	24
O=C(NNC(=O)c1cccs1)c1ccccn1	u	16µM*	u	u	5
Cc1cc(C)cc(NC(=O)c2ccc3c(c2)CCN3S(C)(=O)=O)c1	-4%	3%	-2%	2%	-18
COc1ccc(CN2CCn3ncc(C(=O)Nc4cccc(C)c4)c3C2=O)cc1	-3%	u	-4%[9.24 µM]	u	-6
COc1ccc(-c2cn3c(n2)sc2cc(C(=O)Nc4c(C)cccc4C)ccc23)cc1	x	13µM*	x	9.2µM*	x
CCCCNc1c(-c2ccc(-c3cccc(Cl)c3)cc2)nc2ccccn12	u	u	u	u	-26
COc1cccc(Oc2ccc(S(=O)(=O)N3CCOCC3)cc2[N+](=O)[O-])c1	0%	-19%	-6%	-16%	-10
COc1ccc(-c2noc(CCC(=O)N(C)c3cccc(C)c3)n2)cc1	-10%	u	-9%	u	-18
O=C(CCCn1c(=S)[nH]c2ccccc2c1=O)NCCSCc1ccccc1	-1%	23µM*	-3%	u	-17
O=[N+]([O-])c1ccc(CSC2=NCCN2)cc1	-1%	21µM*	1%	21µM*	u
Cc1cc(C(C)(C)C)nc2[nH]n(-c3ccccc3)c(=O)c12	2%	-8%	5%	-25%	17
COc1ccc(C(O)c2nc(-c3cccc(NC(C)=O)c3)cs2)cc1 (stereo unspecified)	14%	u	0%	u	-11
CCCN1C2=NCCN2c2cc(C)c(C)cc21	-3%	-27%	-4%	23µM*	0
CCOC(=O)c1ccc(N2C(=O)c3[nH]nc(-c4ccc(OCC)cc4)c3C2c2cccs2)cc1 (stereo unspecified)	x	7.3µM*	x	3.7µM*	x
Cc1ccc(-c2csc(-c3c[nH]c4ccccc34)n2)c(C)c1	u	u	18µM*	u	14

Screening results as filed in PubChem.
